Measurements from PubChem BioAssay (Tox21).
Results filed as inconclusive are left out. Active and inactive are the calls of the source. Unless noted, calls follow the shape of the dose curve; as a rule, active = well fitted curve in the direction sought with a large enough effect in the repeat runs; inconclusive = weak or mixed curves; inactive = no such curve, though single readings can be large; an effect the other way counts as inactive or inconclusive.

How the values were obtained:
[1] = qHTS assay to identify small molecule agonists of the vitamin D receptor (VDR) signaling pathway - cell viability counter screen (AID 743224); also: series mostly up to about 63 µM; nearly all actives have a fitted effect of over 50% in size
Outline: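 VDR-bla cells, 4 h after plating, exposed to compounds for 16 h at 37C; viability then read in the same wells as CellTiter-Glo luminescence after 30 min at room temperature, following the bla FRET read.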

[2] = qHTS assay to identify small molecule antagonists of the vitamin D receptor (VDR) signaling pathway - cell viability counter screen (AID 743225); also: nearly all actives have a fitted effect of over 50% in size
Outline: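 Cytotoxicity toward the VDR-bla HEK 293T line was scored by ATP-based CellTiter-Glo luminescence, read in the wells already used for the beta-lactamase readout after 16 h compound treatment under 3 nM 1-alpha,25-dihydroxyvitamin D3 stimulation.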

[3] = qHTS assay to identify small molecule agonists of the endoplasmic reticulum stress response signaling pathway - cell viability counter screen (AID 1159517; calls by dose curve;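 also: HeLa cells carrying an ER stress response element beta-lactamase reporter; series mostly up to about 61 µM; nearly all actives have a fitted effect of over 50% in size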)
Outline: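 Cells, HeLa ESRE-bla; density, 1,500/well; dosing, 5 hr at 37 C, 5% CO2; readout, CellTiter-Glo luminescence after 30 min RT.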

[4] = qHTS assay to identify small molecule agonists of the AP-1 signaling pathway - cell viability counter screen (AID 1159525; calls by dose curve; also: nearly all actives have a fitted effect of over 55% in size)
Outline: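 Luminescent ATP readout (Cell Titer Glo, 30 min RT), normalised to DMSO and tetra n-octyl ammonium bromide controls. Cells were ME-180 AP-1-bla in 0.5% dialyzed FBS Opti-MEM, with a 5 h, 37 °C compound exposure.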

[5] = qHTS assay to identify small molecule agonists of the AP-1 signaling pathway (AID 1159526; calls by dose curve)
[6] = molecular target: Retinoic acid receptor RXR-alpha (Homo sapiens) (UniProt P19793); test: qHTS assay to identify small molecule agonists of the RXR signaling pathway (AID 1159527; calls by dose curve; also: nearly all actives have a fitted effect of over 35% in size; also: potency is read from the fitted curve at half-maximal effect)
Outline: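 Reporter activation is measured as beta-lactamase activity via FRET substrate cleavage (emission 460/530 nm) in HEK 293T cells expressing an RXR-alpha-driven bla construct, following 16 hr compound exposure at 37 C.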

[7] = qHTS assay to identify small molecule agonists of the RXR signaling pathway - cell viability counter screen (AID 1159529); also: series mostly up to about 77 µM; nearly all actives have a fitted effect of over 50% in size
Outline: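 Tox21 10K compounds were tested for cytotoxicity against GeneBLAzer RXR-alpha HEK 293T cells grown in 2% charcoal-stripped FBS. Exposure lasted 16 hr at 37 C, 5% CO2; viability read by CellTiter-Glo luminescence.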

[8] = qHTS assay to identify small molecule antagonists of the retinoid acid receptor (RAR) signaling pathway - cell viability counter screen (AID 1159551); also: nearly all actives have a fitted effect of over 35% in size
Outline: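 C3RL4 RARE-luciferase cells, 1,000/well, incubated overnight, then dosed with compound plus 1 uM retinol (final). After 6 hr at 37 C, viability read by CellTiter-Glo ATP luminescence following 30 min at room temperature.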

[9] = qHTS assay to identify small molecule antagonists of the retinoic acid receptor (RAR) signaling pathway (AID 1159552; also: nearly all actives have a fitted effect of over 50% in size)
Outline: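 Overnight-plated C3RL4 reporter cells get compound, then retinol to 1 uM final; plates sit 6 hr at 37 C, 5% CO2. A luciferase reagent is added and light output recorded after 30 min at room temperature.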

[10] = qHTS assay to identify small molecule agonists of the retinoic acid receptor (RAR) signaling pathway (AID 1159553)
Outline: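 C3RL4 RARE-luciferase cells were seeded at 1,000/well and grown overnight at 37 C, then exposed to compounds for 6 hr at 37 C, 5% CO2. Luciferase reagent was added and luminescence was read after 30 min at room temperature.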

[11] = qHTS assay to identify small molecule antagonists of the estrogen related receptor (ERR) signaling pathway - cell viability counter screen (AID 1224818); also: series mostly up to about 46 µM
Outline: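 ERR cells, 2,000 per well, compound added after 6 h and incubated 17.5 h at 37 C. Viability read by CellTiter-Fluor fluorescence after a further 30 min at 37 C.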

[12] = qHTS assay to identify small molecule antagonists of the estrogen related receptor signaling pathway with the pleiotropic PPARgamma coactivator (PGC) cell viability counter screen (AID 1224822; also: series mostly up to about 46 µM)
Outline: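 PGC/ERR cells rested 6 h, then compound-treated 17.5 h at 37 C. CellTiter-Fluor added for 30 min at 37 C, viability measured by fluorescence intensity.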

[13] = qHTS assay to identify small molecule antagonists of the estrogen related receptor (ERR) signaling pathway from Tox21 library - cell viability counter screen (AID 1224834); also: nearly all actives have a fitted effect of over 30% in size
Outline: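 ERR reporter cells, 2,000 per well, rested 6 h, then exposed to compound in DMSO for 17.5 hours at 37 C. Viability read as fluorescence after 30 min with CellTiter-Fluor.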

[14] = qHTS assay to identify small molecule antagonists of the retinoid-related orphan receptor gamma (ROR-gamma) signaling pathway - cell viability counter screen (AID 1159520); also: nearly all actives have a fitted effect of over 50% in size
Outline: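 Cytotoxicity was read from cellular ATP (CellTiter-Glo luminescence) after 16 hr at 37 C with 1 uM doxycycline induction. The inducer was added 2 hr after compound transfer to Tet-on ROR gamma CHO cells.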

[15] = molecular target: Nuclear receptor ROR-gamma (Homo sapiens) (UniProt P51449); test: qHTS assay to identify small molecule antagonists of the retinoid-related orphan receptor gamma (ROR-gamma) signaling pathway (AID 1159521)
Outline: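 Readout: ONE-Glo luciferase luminescence, 30 min at room temperature. System: Tet-on RORγ CHO, RORE-LUC. Sequence: compound 2 h, doxycycline 1 uM final, 16 h at 37 C.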

Measured: Potency

Retinoic acid receptor RXR-alpha (Homo sapiens), sequence (P19793 whole entry, looked up): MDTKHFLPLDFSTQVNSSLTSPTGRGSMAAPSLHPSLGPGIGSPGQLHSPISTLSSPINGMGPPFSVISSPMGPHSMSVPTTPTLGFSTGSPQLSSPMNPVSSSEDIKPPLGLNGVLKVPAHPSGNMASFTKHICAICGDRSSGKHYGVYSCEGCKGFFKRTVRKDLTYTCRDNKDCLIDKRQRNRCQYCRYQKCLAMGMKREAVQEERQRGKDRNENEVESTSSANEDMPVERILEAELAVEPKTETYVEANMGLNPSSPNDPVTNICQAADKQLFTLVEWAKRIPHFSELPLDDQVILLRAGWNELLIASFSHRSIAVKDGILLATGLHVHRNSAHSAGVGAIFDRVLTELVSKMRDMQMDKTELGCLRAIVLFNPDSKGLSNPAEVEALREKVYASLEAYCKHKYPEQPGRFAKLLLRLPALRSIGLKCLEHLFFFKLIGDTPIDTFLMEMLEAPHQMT

Cc1cn[nH]c1
inactive: [1] | [2] | [3] | [4] | [5] | [6] | [7] | [8] | [9] | [10] | [11] | [12] | [13]

CC(C)(C)c1cc(CCC(=O)NCCCCCCNC(=O)CCc2cc(C(C)(C)C)c(O)c(C(C)(C)C)c2)cc(C(C)(C)C)c1O
inactive: [14] | [15] | [4] | [5] | [6] | [7] | [8] | [9] | [13]

C#CC(O)CCC (stereo unspecified)
inactive: [14] | [15] | [4] | [5] | [6] | [7] | [8] | [9] | [13]

Oc1cc2ccccc2cc1O
inactive: [14] | [15] | [4] | [5] | [6] | [7] | [8] | [9] | [13]

OCCCCl
inactive: [14] | [15] | [4] | [5] | [6] | [7] | [8] | [9] | [13]

COc1cccc(OC)c1O
inactive: [14] | [15] | [4] | [5] | [6] | [7] | [8] | [9] | [13]

COc1cccc(O)c1
inactive: [14] | [15] | [4] | [5] | [6] | [7] | [8] | [9] | [13]

OCCCS
inactive: [14] | [15] | [4] | [5] | [6] | [7] | [8] | [9] | [13]

CCN(CC)c1cccc(C)c1
inactive: [14] | [15] | [4] | [5] | [6] | [7] | [8] | [9] | [13]

CC(=O)c1ccccc1N
inactive: [14] | [15] | [4] | [5] | [6] | [7] | [8] | [9] | [13]

CCc1c(Br)c(Br)c(Br)c(Br)c1Br
active: [6] 38.9 µM
inactive: [14] | [15] | [4] | [5] | [7] | [8] | [9] | [13]

Brc1ccccn1
inactive: [14] | [15] | [4] | [5] | [6] | [7] | [8] | [9] | [13]

CCCCCCCC(OC)OC
inactive: [14] | [15] | [4] | [5] | [6] | [7] | [8] | [9] | [13]

Cc1ccc(O)cn1
inactive: [14] | [15] | [4] | [5] | [6] | [7] | [8] | [9] | [13]

OCCCc1cccnc1
inactive: [14] | [15] | [4] | [5] | [6] | [7] | [8] | [9] | [13]

OCCN1CN(CCO)CN(CCO)C1
inactive: [14] | [15] | [4] | [5] | [6] | [7] | [8] | [9] | [13]

CC1=CCC(=O)O1
inactive: [14] | [15] | [4] | [5] | [6] | [7] | [8] | [9] | [13]

CCc1cccc(CC)c1NC(=O)C(=O)O
inactive: [14] | [15] | [4] | [5] | [6] | [7] | [8] | [9] | [13]

O=c1cccc[nH]1
inactive: [14] | [15] | [4] | [5] | [6] | [7] | [8] | [9] | [13]

CCCCOCC
inactive: [14] | [15] | [4] | [5] | [6] | [7] | [8] | [9] | [13]

C/C=C/CO
inactive: [14] | [15] | [4] | [5] | [6] | [7] | [8] | [9] | [13]

O=C[C@H](O)[C@H](O)[C@H](O)CO
inactive: [14] | [15] | [4] | [5] | [6] | [7] | [8] | [9] | [13]

CS(C)(=O)=O
inactive: [14] | [15] | [4] | [5] | [6] | [7] | [8] | [9] | [13]
